{
  "source": "PubChem BioAssay AID624169",
  "about": "(The Scripps Research Institute Molecular Screening Center, 2012)",
  "note": "Among all 360,000 compounds or so, about 2,400 (0.67%) were called active. For the sample, actives were picked, then their nearest neighbours and some compounds at random. Values without a mark were called inactive.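 Rule for the calls: active = activation above a run cutoff, the mean activation of all tested compounds plus 3 SD (cut at about 14% in these data); inactive = the rest.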",
  "data": [
    {"biological_target": "5-hydroxytryptamine receptor 2A (Mus musculus) (UniProt P35363)", "sequence (P35363 whole entry, looked up)": "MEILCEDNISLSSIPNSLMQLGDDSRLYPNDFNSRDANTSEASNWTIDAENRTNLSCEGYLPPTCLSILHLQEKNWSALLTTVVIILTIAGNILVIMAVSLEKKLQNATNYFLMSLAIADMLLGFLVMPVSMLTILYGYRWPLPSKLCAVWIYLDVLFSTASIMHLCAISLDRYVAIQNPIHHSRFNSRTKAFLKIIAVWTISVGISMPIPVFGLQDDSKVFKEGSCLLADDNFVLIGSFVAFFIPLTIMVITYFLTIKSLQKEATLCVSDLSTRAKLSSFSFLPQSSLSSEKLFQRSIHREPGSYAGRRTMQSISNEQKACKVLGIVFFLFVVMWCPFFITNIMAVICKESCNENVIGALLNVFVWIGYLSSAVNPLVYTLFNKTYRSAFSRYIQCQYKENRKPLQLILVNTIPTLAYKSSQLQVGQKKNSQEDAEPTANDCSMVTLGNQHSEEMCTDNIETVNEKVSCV", "assay": "mouse Htr2a agonists via beta-arrestin recruitment, primary screen, cell-based, luminescence (AID 624169);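 note: 0% = plate median of compound wells and 100% = 30 µM serotonin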", "details": "CHO-K1 mHTR2A beta-arrestin complementation, at 7.6 µM, stronger effect = higher value, percent of 30 µM serotonin response", "values": [
      {"compound": "COCCCN1C(=O)c2ccc(C(=O)OCC(=O)NCc3ccccc3OC)cc2C1=O", "activation": "-1.38%"},
      {"compound": "CCOC(=O)Cc1cc(=O)[nH]c(=O)[nH]1", "activation": "-0.86%"},
      {"compound": "CCOCCCNC(=O)Cc1cc(=O)[nH]c(=O)[nH]1", "activation": "20.9% (active)"},
      {"compound": "Cc1cccc(-n2c(Cc3cc(=O)[nH]c(=O)[nH]3)nnc2SCC(=O)Nc2cccc(C(F)(F)F)c2)c1", "activation": "3.15%"},
      {"compound": "O=C(OCc1nnc(-c2ccccc2)o1)c1ccc2c(c1)C(=O)N(CCc1ccccc1)C2=O", "activation": "1.62%"},
      {"compound": "Cc1nnc(C)c2c(C)n(N)c(C)c12", "activation": "-1.02%"},
      {"compound": "C[C@@H]1ON(C)[C@H]2C[C@H]3c4cc(N5CCN(C)CC5)ccc4CCN3C(=O)[C@@H]12", "activation": "29.5% (active)"},
      {"compound": "COC(=O)c1ccccc1OCC(=O)N1CCN(c2ccc(Cl)cc2)CC1", "activation": "3.93%"},
      {"compound": "CCCCn1c(N)c(N(CCOC)C(=O)c2sc3ccccc3c2Cl)c(=O)[nH]c1=O", "activation": "-2.4%"},
      {"compound": "CCN(CCCNC(=O)CCn1c(=O)[nH]c2ccsc2c1=O)c1ccccc1", "activation": "2.47%"},
      {"compound": "Cc1ccccc1NC(=O)C1CCN(C(=O)NC2CCCCC2)CC1", "activation": "-2.36%"},
      {"compound": "O=C(O)C1C2C=CC(O2)C1C(=O)Nc1ccccn1", "note": "(stereo unspecified)", "activation": "-3.53%"},
      {"compound": "CN1C(=O)c2ccc(NC(=O)c3c(F)c(F)c(F)c(F)c3F)cc2C1=O", "activation": "5.38%"},
      {"compound": "Cc1ccccc1CN1CCC(C(=O)Nc2ccc(Oc3cccnc3)cc2)CC1", "activation": "-1.91%"},
      {"compound": "CCCNC(=O)C1(C)CCN1C(=O)C1(c2ccccc2)CC1", "note": "(stereo unspecified)", "activation": "-0.58%"},
      {"compound": "CCOc1cc(C(=O)OCC(=O)Nc2cccc(C)c2)ccc1OCC(=O)N1CCOCC1", "activation": "-2.12%"},
      {"compound": "CC(=O)c1sc(NC(=O)CCN2C(=O)C3CC=CCC3C2=O)nc1-c1ccccc1", "note": "(stereo unspecified)", "activation": "-2.19%"},
      {"compound": "CC(C)CN(C(=O)c1cccc(S(=O)(=O)N2CCCCC2)c1)C1CCS(=O)(=O)C1", "note": "(stereo unspecified)", "activation": "3.09%"},
      {"compound": "CCn1cc(C(=O)N2CC=C(c3ccccc3)CC2)c(=O)c2ccc(C)nc21", "activation": "-3.76%"},
      {"compound": "Cn1c(=NC(=O)c2cnccn2)sc2ccccc21", "activation": "-2.18%"},
      {"compound": "CCN(CC(=O)Nc1cccc(S(=O)(=O)N2CCCCC2)c1)Cc1ccccc1", "activation": "-11.3%"},
      {"compound": "CC1C(C)N(C(=O)CCl)c2ccccc2N1C(=O)CCl", "note": "(stereo unspecified)", "activation": "-1.04%"},
      {"compound": "CC(Nc1ccccc1)c1cccnc1", "note": "(stereo unspecified)", "activation": "18.4% (active)"},
      {"compound": "C=CCn1c(=NC(=O)c2cccs2)sc2cc(NC(C)=O)ccc21", "activation": "23.5% (active)"},
      {"compound": "O=C1C=C(c2cccc(Cl)c2)C[C@@H](c2ccc(F)cc2)C1", "activation": "-0.66%"},
      {"compound": "Cc1cccc(NC(=O)CSc2nnc(NC(=O)CN3CCOCC3)s2)c1", "activation": "4.08%"},
      {"compound": "Cc1ccc(N2C(=O)C3N=NN(CC(=O)N4N=C(c5cccc6ccccc56)CC4c4ccccc4)C3C2=O)cc1", "note": "(stereo unspecified)", "activation": "17.6% (active)"},
      {"compound": "CCN(CCn1cccn1)Cc1nc(-c2ccc(C(=O)OC)cc2)no1", "activation": "2.48%"},
      {"compound": "CC1=C(C(=O)N2CCOCC2)CC(CC(=O)NCC2CCCCC2)C(=O)N1Cc1ccc(F)cc1", "note": "(stereo unspecified)", "activation": "0.51%"},
      {"compound": "COc1nc(NC2CCCCC2)nc(N2CCCCCC2)n1", "activation": "-0.64%"},
      {"compound": "CCCOc1ccc(Cc2c(O)nc(N)[nH]c2=O)cc1C", "activation": "2.5%"},
      {"compound": "c1cnc(N2CCN(c3ccc4ccccc4n3)CC2)nc1", "activation": "-1.28%"},
      {"compound": "C[C@@H]1CN([C@@H](C)CO)C(=O)c2cc(Br)cnc2O[C@H]1CN(C)Cc1ccc(-c2ccccc2)cc1", "activation": "-1.74%"},
      {"compound": "CO/N=C/CC(=O)c1ccc(OC)cc1", "activation": "21.9% (active)"},
      {"compound": "CCCCN1C[C@H](c2ccc(Br)cc2)[C@@H](CC(=O)Nc2ccc(Br)cc2)C1=O", "activation": "5.11%"},
      {"compound": "CCCOc1ccc(Cl)cc1Nc1nc(NCCO)nc(N2CCCC2)n1", "activation": "0.98%"},
      {"compound": "CC(C)CC1C(=O)N(Cc2cn(Cc3ccco3)nn2)CCS(=O)(=O)N1Cc1ccc(-c2ccc(Cl)c(Cl)c2)cc1", "note": "(stereo unspecified)", "activation": "-3.53%"},
      {"compound": "COC(=O)c1ccc(CSc2nncn2C)cc1", "activation": "4.16%"},
      {"compound": "Cc1c(Br)c([N+](=O)[O-])nn1CC(=O)Nc1sc2c(c1C(=O)OC(C)C)CCC(C)C2", "note": "(stereo unspecified)", "activation": "2.43%"},
      {"compound": "CC1CC(=S)Nc2ccccc2N1Cc1ccccc1", "note": "(stereo unspecified)", "activation": "-4.32%"},
      {"compound": "O=C(Cc1ccsc1)N1CCN(S(=O)(=O)c2cc(C(F)(F)F)cc(C(F)(F)F)c2)CC1", "activation": "16.3% (active)"},
      {"compound": "O=C(CN1CCOCC1)N1CCCc2c1c(=O)oc1ccc(OCc3ccccc3)cc21", "activation": "-4.24%"},
      {"compound": "CCCN(CCc1ccccc1)C1CCc2c(O)cccc2C1", "note": "(stereo unspecified)", "activation": "50.6% (active)"},
      {"compound": "Cc1noc(C)c1S(=O)(=O)N(CC(=O)NCc1ccc(Cl)cc1)c1ccc2c(c1)OCO2", "activation": "10.9%"},
      {"compound": "O=C(NNS(=O)(=O)c1ccccc1C(F)(F)F)c1cc2ncc(C(F)(F)F)cc2s1", "activation": "2.01%"},
      {"compound": "O=C(c1cccs1)N1CCN(Cc2ccc3c(c2)OCO3)CC1", "activation": "25.9% (active)"},
      {"compound": "N#Cc1c(NC(=O)CCCl)sc2c1CCCCC2", "activation": "20% (active)"},
      {"compound": "COc1cccc(OC)c1C(=O)N1CCN(Cc2ccccc2F)CC1", "activation": "2%"},
      {"compound": "Cc1ccc(S(=O)(=O)NN=C2CC(C)(C)CC(=O)C2(C)C)cc1", "activation": "-0.12%"},
      {"compound": "O=C(Nc1ccccc1C(=O)O)c1ccc(N2C(=O)C3CC=CCC3C2=O)cc1", "note": "(stereo unspecified)", "activation": "-7.43%"},
      {"compound": "COc1cc(OC)cc(C(=O)NNC(=O)CCOc2ccccc2OC)c1", "activation": "-0.14%"},
      {"compound": "COC(=O)CSc1nnc(-c2cccnc2)o1", "activation": "1.04%"},
      {"compound": "CCN(CC(=O)Nc1ccccc1OC)C(=O)Cn1cnc2ccccc2c1=O", "activation": "2.03%"},
      {"compound": "COC(=O)CC(=O)N1CCN(c2ccc(Cl)c(Cl)c2)CC1", "activation": "34.5% (active)"},
      {"compound": "O=S(=O)(Cc1cc(Cl)nc(-c2cccnc2)n1)c1ccccc1", "activation": "-2.49%"},
      {"compound": "CCOC(=O)c1ccc(NC(=O)CS(=O)(=O)c2cn(CC)c3ccccc23)cc1", "activation": "-0.07%"}
    ]}
  ]
}
